Screens from PubChem BioAssay.
The list is not random: actives were taken first. Their share in the collection is about 5.4%.
PfM18AAP inh: blocks P. falciparum M18 aspartyl aminopeptidase | recombinant PfM18AAP, H-Glu-NHMec fluorogenic cleavage | 1.2% of 290,000 active | inhibition, % at 7.35 µM;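 active = inhibition above the campaign mean inhibition over all tested compounds plus 3 SD, cut at about 28% in these data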;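 note: 0% = plate median of test compound wells and 100% = 2 mM ZnCl2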
SMARCA2 act: increases SMARCA2 function in MMTV reporter cells; MG213 cells, MMTV-luciferase reporter, dexamethasone, overnight; activation, % at 9.1 µM; 1% of 370,000 active; AID 652017; in the data active = activation above about 7.8%;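 note: 0% = vehicle wells and 100% = reference activator wells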
beta cell repl: MIN6 beta-cell proliferation induction; MIN6 cells proliferation, ATPlite luminescence, 48 h; cells starved in 0.2% serum; 100% = growth in 10% serum; proliferation, % at 10 µM; 0.29% of 330,000 active; AID 2380;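 active = compounds whose signal lies at least 3.5 SD above the mean of all wells on their plate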;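 note: 0% = DMSO-treated cells in low-serum medium and 100% = 10% serum control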
ALR inh: inhibitors of human sulfhydryl oxidase ALR. inhibition, % (concentration not given with the values). 3.8% of 290,000 active. purified ALR, DTT oxidation, H2O2 HRP-luminol luminescence;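 active = mean replicate inhibition above about 79%, with every replicate also reaching it, limit read from the data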
Target sequence (P55789 whole entry, looked up): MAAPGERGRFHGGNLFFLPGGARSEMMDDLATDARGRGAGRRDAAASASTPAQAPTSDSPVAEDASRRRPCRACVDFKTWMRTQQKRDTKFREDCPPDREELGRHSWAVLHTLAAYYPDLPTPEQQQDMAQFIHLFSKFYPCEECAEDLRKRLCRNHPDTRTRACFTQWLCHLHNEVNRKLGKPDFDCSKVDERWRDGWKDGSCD
Exocytosis inh: lytic granule exocytosis inhibition | AID 651702 | inhibition, % at 10 µM | 0.66% of 360,000 active | TALL-104 LAMP-1 surface exposure, flow cytometry; cells stimulated with thapsigargin and PMA;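 active = inhibition above about 55%, limit read from the data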
GASC-1 inh: human JMJD2C demethylase inhibition. 0.069% of 330,000 active. Q9H3R0. AID 2099. inhibition, % at 2.35 µM. GST-JMJD2C(1-420) H3K9me3 demethylation, DELFIA europium;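 active = more than half of a compound's replicate wells show inhibition beyond 50%, single wells judged on their own value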;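 note: signal counts dimethyl H3K9 product captured on neutravidin plate; 0% = median of DMSO wells and 100% = 0.3 times that DMSO median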
Target sequence (Q9H3R0 1-420 limits assumed): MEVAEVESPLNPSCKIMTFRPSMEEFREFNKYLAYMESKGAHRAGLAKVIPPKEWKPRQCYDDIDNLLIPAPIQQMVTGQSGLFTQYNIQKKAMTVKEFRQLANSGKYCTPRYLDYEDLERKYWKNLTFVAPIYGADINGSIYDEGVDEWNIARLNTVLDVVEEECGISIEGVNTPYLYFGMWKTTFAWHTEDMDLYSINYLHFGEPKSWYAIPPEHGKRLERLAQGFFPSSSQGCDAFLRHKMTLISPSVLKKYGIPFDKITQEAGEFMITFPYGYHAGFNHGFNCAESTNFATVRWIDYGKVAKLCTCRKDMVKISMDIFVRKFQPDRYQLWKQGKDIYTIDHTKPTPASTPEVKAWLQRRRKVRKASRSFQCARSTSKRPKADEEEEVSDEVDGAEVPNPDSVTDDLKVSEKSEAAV
SMARCA2 conf: confirmation of SMARCA2 (BRM) function activators; shares compounds with SMARCA2 act; activation, % at 9.1 µM; MG213 cells, MMTV-luciferase with dexamethasone, luminescence, overnight; MG213 cells expressing E1A, Rb sequestered; DMSO wells 0%, reference activator 100%; 30% of 3,500 active;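 active = activation above its plate's cutoff, the mean activation of tested wells plus 3 SD, cut at about 7.9% in these data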
GAL4-VP16 Luc: counter-screen for SMARCA2 activators: GAL4-VP16 luciferase reporter activation | shares compounds with SMARCA2 act | HEK293 GAL4-VP16 pG5luc reporter, luciferase luminescence; scaled: DMSO wells 0%, SAHA wells 100% | activation, % at 9.1 µM | AID 686939 | 41% of 3,500 active;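 active = activation above the solvent-only control well mean plus 3 SD, averaged across control plates, cut at about 5.2% in these data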
The depositor's hits bear a star.

CC12CCC(c3c(C(=O)O)nn(-c4ccccc4)c31)C2(C)C (stereo unspecified) was read as PfM18AAP inh 0, SMARCA2 act 9.4*, beta cell repl -1, ALR inh -4, Exocytosis inh -3, GASC-1 inh 0, SMARCA2 conf -2 and GAL4-VP16 Luc 0.
Screening O=C(NCc1ccncc1)[C@@H]1CCCN1C(=O)[C@H]1CCCN1C(=O)c1cccc(Cl)c1 returned SMARCA2 act -3 and Exocytosis inh -4.
`COc1ccc(N2C(=O)C3C(C2=O)C(C(=O)c2ccc(Cl)cc2)N2CCCC32)cc1` (stereo unspecified) gave PfM18AAP inh -5, SMARCA2 act 12*, beta cell repl 3, ALR inh 10, Exocytosis inh 6, GASC-1 inh 12, SMARCA2 conf 2 and GAL4-VP16 Luc -1.
Screening CCNC(=O)c1sc(=S)n(-c2ccc(C)cc2)c1N returned PfM18AAP inh -15, SMARCA2 act 1, beta cell repl -4, ALR inh 25, Exocytosis inh -1 and GASC-1 inh 7.
`O=C(CCn1nnc2ccccc21)N1CCN(c2ccc(F)cc2)CC1` gave SMARCA2 act 1.
For Cc1ccc(C(=O)N/N=C2\CC3CC=CC23)c(C)c1 (stereo unspecified) the results were PfM18AAP inh -3, SMARCA2 act 8.1*, beta cell repl -1, ALR inh 2, Exocytosis inh -1, GASC-1 inh 9, SMARCA2 conf -4 and GAL4-VP16 Luc 0.
`O=C1CCCC2=C1C(c1ccco1)Nc1ccc3ccccc3c12` (stereo unspecified) gave PfM18AAP inh 20, SMARCA2 act 20*, beta cell repl 0, ALR inh -1, Exocytosis inh -2, GASC-1 inh 17, SMARCA2 conf 8.3* and GAL4-VP16 Luc 1.
`COc1ccc(C(=O)N/N=C(\C)Cn2cnc([N+](=O)[O-])n2)cc1` gave PfM18AAP inh -4, SMARCA2 act 13*, beta cell repl 0, Exocytosis inh 10, GASC-1 inh 12, SMARCA2 conf 1 and GAL4-VP16 Luc 0.
Screening O=C1[C@@H](CCc2ccccc2)[C@@H]2c3cc4ccccc4cc3C=NN2[C@@H]2c3cc4ccccc4cc3C=NN12 returned SMARCA2 act -2.
Screening CC(C)(C)NC(=O)NC(=O)COc1ccccc1C#N returned PfM18AAP inh -11, SMARCA2 act 9.7*, beta cell repl -4, ALR inh -10, Exocytosis inh 4, GASC-1 inh -1, SMARCA2 conf 3 and GAL4-VP16 Luc 12*.
For CN1C(=O)N(C)c2ccc(C=O)c3cccc1c23 the results were PfM18AAP inh -6, SMARCA2 act 6, beta cell repl 7, ALR inh -22, Exocytosis inh -2 and GASC-1 inh 5.
Screening COc1nc(-c2ccccc2)nnc1-c1ccccc1 returned PfM18AAP inh -5, SMARCA2 act 11*, Exocytosis inh -2, GASC-1 inh -6, SMARCA2 conf 7 and GAL4-VP16 Luc 13*.
CCOC(=O)[C@@]12CCCC3=C1N(CCC3)C(=O)[C@H]2CC(=O)N1CCN(C(=O)C2CC2)CC1 was read as SMARCA2 act -2.
COc1ccc(C2N(c3cc(Cl)ccc3OC)C(=O)C3CCCN32)c(OC)c1 (stereo unspecified) was read as PfM18AAP inh -5, SMARCA2 act 9.5*, beta cell repl -5, ALR inh -10, Exocytosis inh -1, GASC-1 inh -1, SMARCA2 conf 3 and GAL4-VP16 Luc 0.
Screening CCCOc1ccc(C(=O)NNC(=S)NC(=O)c2cccs2)cc1 returned PfM18AAP inh 4, SMARCA2 act 13*, beta cell repl -7, ALR inh 97*, Exocytosis inh 0, GASC-1 inh -1, SMARCA2 conf 3 and GAL4-VP16 Luc 0.
Screening CCOC(=O)C1(C)CCCN(C(=O)c2ccc(OC)cc2OC)C1 (stereo unspecified) returned SMARCA2 act -4 and Exocytosis inh -1.
`CC(=O)Nc1ccc(/C=C/C(=O)c2ccc3c(c2)OCCO3)cc1` gave PfM18AAP inh -5, SMARCA2 act 0, beta cell repl 0, ALR inh 7, Exocytosis inh 4 and GASC-1 inh 0.
O=C(Oc1c(CN2CCOCC2)cc(Cl)c2cccnc12)c1ccccc1F was read as PfM18AAP inh 1, SMARCA2 act 39*, beta cell repl -6, Exocytosis inh -2, GASC-1 inh -2, SMARCA2 conf 13* and GAL4-VP16 Luc 1.
Screening CCOc1ccc(CCNC(=O)COC(=O)c2cccc(N(C)C)c2)cc1OCC returned SMARCA2 act 8.1*, beta cell repl -4, ALR inh -8, Exocytosis inh -6, GASC-1 inh -5, SMARCA2 conf 3 and GAL4-VP16 Luc 8.7*.
For CCN1C(=O)[C@H]2[C@@H](c3ccc(-c4ccc(F)cc4)cc3)N[C@@](CC(C)C)(C(=O)OC)[C@H]2C1=O the results were SMARCA2 act 0, beta cell repl -8, ALR inh -5, Exocytosis inh -5 and GASC-1 inh inconclusive.
Screening COc1cc(/C=N/Nc2ccccn2)ccc1O returned PfM18AAP inh -16, SMARCA2 act 9.6*, beta cell repl -3, ALR inh 97*, Exocytosis inh -1, GASC-1 inh 14, SMARCA2 conf 7 and GAL4-VP16 Luc 10*.
O=C(c1cccc(F)c1)N(Cc1ccccn1)CC1CCCO1 (stereo unspecified) was read as SMARCA2 act -5.
For N#C/C(=C/c1ccc(N2CCOCC2)o1)c1nc2ccccc2[nH]1 the results were PfM18AAP inh 7, SMARCA2 act 9.7*, beta cell repl -4, ALR inh 44, Exocytosis inh 2, SMARCA2 conf 16* and GAL4-VP16 Luc 17*.
Screening c1ccc2c(Cn3nnc4ccccc43)cccc2c1 returned PfM18AAP inh -11, SMARCA2 act -2, beta cell repl 0, ALR inh 0, Exocytosis inh -2 and GASC-1 inh 3.
For O=C(CSc1nc(NS(=O)(=O)c2ccccc2)cc(=O)[nH]1)Nc1cccc(C(F)(F)F)c1 the results were PfM18AAP inh -4, SMARCA2 act 2, beta cell repl -1, Exocytosis inh -5 and GASC-1 inh -49.
Screening CC(=O)c1cccc(NC(=O)N2CCc3ccccc3C2)c1 returned PfM18AAP inh -12, SMARCA2 act 8.2*, beta cell repl -4, ALR inh -2, Exocytosis inh 9, GASC-1 inh -7, SMARCA2 conf 4 and GAL4-VP16 Luc 7.8*.
O=C(N/N=C/c1ccc2c(c1)OCO2)c1ccc2c(c1)OCO2 was read as PfM18AAP inh 1, SMARCA2 act 2, beta cell repl -3, ALR inh 0, Exocytosis inh -1 and GASC-1 inh 0.
CCOC(=O)N1CCN(C(=O)c2cc(-c3ccc(OCC)cc3)nc3ccccc23)CC1 was read as PfM18AAP inh 8, SMARCA2 act 0, beta cell repl -6, ALR inh -14, Exocytosis inh 6 and GASC-1 inh 6.
`CCC(=O)N1CCc2cc(S(=O)(=O)CCC(=O)Nc3ccc(CC)cc3)ccc21` gave PfM18AAP inh -1, SMARCA2 act -1, beta cell repl -1, ALR inh -1, Exocytosis inh -2 and GASC-1 inh -35.
For CCCN(CCC)CCNC(=O)c1cc2c(-c3ccc(Cl)cc3)nn(C)c2s1 the results were PfM18AAP inh -4, SMARCA2 act 0, beta cell repl -5, ALR inh -10, Exocytosis inh 25 and GASC-1 inh -9.
